Assay results as given in PubChem BioAssay AID1159580 (chemical genetic matrix, 2015).
In all, about 5,500 compounds went through this assay and about 2,000 (36%) were called active. Inconclusive results (about 18%) are left out. Cut-off read from the data, not from the text of the source: active = normalized growth mostly below about 0.91 (no sharp cut-off); inconclusive = no clear call, values can overlap the other calls; inactive = mostly above about 0.92. This is one part of the list.

Assay: chemical genetic growth profiling, strain panel (AID 1159580);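 note: tested at 20 µM; growth read once vehicle control cultures reached saturation at 30 °C; 1 = growth at the plate median or of vehicle wells; lower values mean less growth of the strain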
Details: growth OD

Measured: normalized growth

CNNC
inactive: S. cerevisiae deletion strains, locus YJR075W, strain HOC1, hits give low values 1.02 | S. cerevisiae deletion strains, locus YKL009W, strain mrt4, hits give low values 0.981 | S. cerevisiae deletion strains, locus YKL068W, hits give low values 1.01 | S. cerevisiae deletion strains, locus YKL085W, strain MDH1 (second series), hits give low values 1.01 | S. cerevisiae deletion strains, locus YKL085W, strain MDH1, hits give low values 1.01 | S. cerevisiae deletion strains, locus YKL160W, strain elf1, hits give low values 0.99 | S. cerevisiae deletion strains, locus YKL190W, strain CNB1, hits give low values 1.02 | S. cerevisiae deletion strains, locus YKR001C, strain vps1, hits give low values 1.01 | S. cerevisiae deletion strains, locus YKR026C, strain gcn3, hits give low values 1.02 | S. cerevisiae deletion strains, locus YKR091W, strain srl3, hits give low values 1.02 | S. cerevisiae deletion strains, locus YLL001W, strain dnm1, hits give low values 1.02 | S. cerevisiae deletion strains, locus YLL026W, hits give low values 1 | S. cerevisiae deletion strains, locus YLL041C, strain sdh2, hits give low values 1.02 | S. cerevisiae deletion strains, locus YLR027C, strain aat2, hits give low values 1.01 | S. cerevisiae deletion strains, locus YLR039C, strain RIC1, hits give low values 1.09 | S. cerevisiae deletion strains, locus YLR058C, strain SHM2, hits give low values 1.02 | S. cerevisiae deletion strains, locus YLR102C, strain apc9, hits give low values 0.998 | S. cerevisiae deletion strains, locus YLR221C, strain rsa3, hits give low values 1.01 | S. cerevisiae deletion strains, locus YLR258W, strain gsy2, hits give low values 1.01 | S. cerevisiae deletion strains, locus YLR262C, strain YPT6 (second series), hits give low values 1.01 | S. cerevisiae deletion strains, locus YLR262C, strain YPT6, hits give low values 1.09 | S. cerevisiae deletion strains, locus YLR268W, strain sec22, hits give low values 1.02 | S. cerevisiae deletion strains, locus YLR320W, strain mms22, hits give low values 1.01 | S. cerevisiae deletion strains, locus YLR330W, strain CHS5, hits give low values 1.02 | S. cerevisiae deletion strains, locus YLR342W, strain FKS1 (second series), hits give low values 1.01 | S. cerevisiae deletion strains, locus YLR342W, strain FKS1, hits give low values 1.01 | S. cerevisiae deletion strains, locus YLR357W, strain rsc2, hits give low values 0.986 | S. cerevisiae deletion strains, locus YLR370C, strain arc18, hits give low values 1.01 | S. cerevisiae deletion strains, locus YLR371W, strain rom2, hits give low values 1 | S. cerevisiae deletion strains, locus YLR384C, strain iki3, hits give low values 1.01 | S. cerevisiae deletion strains, locus YLR418C, strain cdc73, hits give low values 0.997 | S. cerevisiae deletion strains, locus YML016C, strain PPZ1, hits give low values 1.02 | S. cerevisiae deletion strains, locus YML032C, strain rad52, hits give low values 0.97 | S. cerevisiae deletion strains, locus YML120C, strain ndi1, hits give low values 1.03 | S. cerevisiae deletion strains, locus YML124C, strain tub3, hits give low values 1.01 | S. cerevisiae deletion strains, locus YMR058W, strain fet3, hits give low values 1.01 | S. cerevisiae deletion strains, locus YMR078C, strain ctf18, hits give low values 0.994 | S. cerevisiae deletion strains, locus YMR125W, strain sto1, hits give low values 1 | S. cerevisiae deletion strains, locus YMR129W, hits give low values 0.999 | S. cerevisiae deletion strains, locus YMR205C, strain PFK2, hits give low values 1.02 | S. cerevisiae deletion strains, locus YMR223W, strain ubp8, hits give low values 1 | S. cerevisiae deletion strains, locus YMR231W, strain pep5, hits give low values 1.01 | S. cerevisiae deletion strains, locus YMR263W, strain SAP30, hits give low values 1.03 | S. cerevisiae deletion strains, locus YMR307W, strain GAS1, hits give low values 1.04 | S. cerevisiae deletion strains, locus YNL067W, strain RPL9B, hits give low values 1.03 | S. cerevisiae deletion strains, locus YNL071W, strain lat1, hits give low values 0.989 | S. cerevisiae deletion strains, locus YNL128W, strain TEP1, hits give low values 1.03 | S. cerevisiae deletion strains, locus YNL153C, strain GIM3, hits give low values 1.03 | S. cerevisiae deletion strains, locus YNL209W, strain ssb2, hits give low values 1.01 | S. cerevisiae deletion strains, locus YNL233W, strain BNI4, hits give low values 1.03 | S. cerevisiae deletion strains, locus YNL248C, strain rpa49, hits give low values 1.03 | S. cerevisiae deletion strains, locus YNL250W, strain rad50, hits give low values 0.997 | S. cerevisiae deletion strains, locus YNL271C, strain bni1, hits give low values 1.01 | S. cerevisiae deletion strains, locus YNL298W, strain CLA4, hits give low values 0.994 | S. cerevisiae deletion strains, locus YNL307C, strain MCK1, hits give low values 0.998 | S. cerevisiae deletion strains, locus YNL322C, strain KRE1 (second series), hits give low values 1.02 | S. cerevisiae deletion strains, locus YNL322C, strain KRE1, hits give low values 1.03 | S. cerevisiae deletion strains, locus YNR049C, strain mso1, hits give low values 1 | S. cerevisiae deletion strains, locus YNR052C, strain pop2, hits give low values 0.994 | S. cerevisiae deletion strains, locus YOL006C, strain TOP1, hits give low values 1.08 | S. cerevisiae deletion strains, locus YOL012C, strain htz1 1.09 | S. cerevisiae deletion strains, locus YOL147C, strain pex11, hits give low values 0.995 | S. cerevisiae deletion strains, locus YOR001W, strain rrp6, hits give low values 1.02 | S. cerevisiae deletion strains, locus YOR061W, strain CKA2, hits give low values 1.02 | S. cerevisiae deletion strains, locus YOR069W, strain VPS5, hits give low values 1.01 | S. cerevisiae deletion strains, locus YOR070C, strain gyp1, hits give low values 1.01 | S. cerevisiae deletion strains, locus YOR080W, strain dia2, hits give low values 0.99 | S. cerevisiae deletion strains, locus YOR083W, strain WHI5, hits give low values 1.01 | S. cerevisiae deletion strains, locus YOR106W, strain vam3, hits give low values 1.02 | S. cerevisiae deletion strains, locus YOR136W, strain idh2, hits give low values 0.994 | S. cerevisiae deletion strains, locus YOR144C, strain elg1, hits give low values 1 | S. cerevisiae deletion strains, locus YOR184W, strain ser1, hits give low values 1 | S. cerevisiae deletion strains, locus YOR265W, strain rbl2, hits give low values 1.02 | S. cerevisiae deletion strains, locus YOR270C, strain vph1, hits give low values 1.1 | S. cerevisiae deletion strains, locus YOR290C, strain snf2, hits give low values 1.03 | S. cerevisiae deletion strains, locus YOR316C, strain cot1, hits give low values 1.01 | S. cerevisiae deletion strains, locus YPL051W, strain arl3, hits give low values 1 | S. cerevisiae deletion strains, locus YPL055C, strain LGE1, hits give low values 1.06 | S. cerevisiae deletion strains, locus YPL078C, strain atp4, hits give low values 1.01 | S. cerevisiae deletion strains, locus YPL106C, strain sse1, hits give low values 1 | S. cerevisiae deletion strains, locus YPL240C, strain hsp82, hits give low values 1.01 | S. cerevisiae deletion strains, locus YPL241C, strain CIN2, hits give low values 1.02 | S. cerevisiae deletion strains, locus YPR119W, strain clb2, hits give low values 1 | S. cerevisiae deletion strains, locus YPR141C, strain kar3, hits give low values 1.01 | S. cerevisiae deletion strains, locus YPR163C, strain tif3, hits give low values 0.994 | S. cerevisiae deletion strains, locus YPR167C, strain met16, hits give low values 1 | S. cerevisiae deletion strains, strain wtn01, hits give low values 1.02 | S. cerevisiae strains, strain wild type, hits give low values 1.01
